Experimental findings from PubChem BioAssay (Tox21) are described below.

Where “and” joins values, the source holds several entries; their conditions need not be identical. Equal entries are not always repeated. Records with an inconclusive call do not appear. A structure can be active in one record and inactive in another. Calls of active or inactive are those of the source. Unless noted, the call rests on the fitted dose curve; in most records, active means well fitted curve in the direction sought with a large enough effect in the repeat runs; inconclusive means weak or mixed curves; inactive means no such curve, though single readings can be large; an effect the other way counts as inactive or inconclusive.

A short description of test [1]: qHTS assay to identify small molecule agonists of the sonic hedgehog signaling (Shh) pathway (AID 1259368; calls by dose curve;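 further: NIH/3T3-derived 3T3Gli1-Luc cells carrying a stable Gli1-driven firefly luciferase reporter; series mostly up to about 92 µM; nearly all actives have a fitted effect of over 15% in size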). The method in brief:
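Cells of a mouse NIH/3T3 clone stably expressing luciferase under the Gli1 transcriptional response element are exposed to test chemicals for 24 hr at 37 C. Pathway activation is detected as a rise in luminescence.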
In general terms: qHTS replaces the single test concentration by a dilution series.

A short description of test [2]: qHTS assay to identify small molecule antagonists of the sonic hedgehog signaling (Shh) pathway (AID 1259369; calls by dose curve; further: nearly all actives have a fitted effect of over 45% in size; further: potency means the concentration at half of the fitted maximal effect). The method in brief:
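Cells are plated and held 4hr at 37 C, compounds (DMSO) are pinned in, conditioned medium is added to stimulate the pathway, and after 24hr luciferase reagent is added for 30min before luminescence is read.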

The target of test [3] is Estrogen receptor beta (Homo sapiens) (UniProt Q92731). The experiment in a line: qHTS assay to identify small molecule agonists of the estrogen receptor beta (ER-beta) signaling pathway (AID 1259377; active means well fitted activation curve with a large enough effect in the signal ratio in the repeat runs, not every such curve was filed as active; the % refers to the signal ratio; further: potency means the concentration at half of the fitted maximal effect). The method in brief: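 Reporter cells (HEK293T, ER-beta-UAS-bla) receive compounds or DMSO after a 6 hr pre-incubation. They then incubate 16 hr at 37C/5% CO2, and fluorescence from LiveBLAzer B/G substrate is measured after 2 hours at room temperature.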

The target is the same in test [4]. The experiment in a line: qHTS assay to identify small molecule antagonists of the estrogen receptor beta (ER-beta) signaling pathway (AID 1259378; active means well fitted inhibition curve with a large enough effect in the signal ratio in the repeat runs, not every such curve was filed as active; the % refers to the signal ratio). The method in brief: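 ER-beta-UAS-bla HEK293T (GripTite) cells in 2% charcoal-stripped FBS medium were preincubated 6 hr at 37C, dosed with compound, then stimulated with 1 nM E2 (final) for 16 hr; beta-lactamase reporter read by B/G FRET fluorescence after 2 hr substrate loading.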

Test [5] can be described thus: qHTS assay to identify small molecule agonists of the androgen receptor (AR) signaling pathway in the presence of an antagonist - cell viability counter screen (AID 1259379). Further: nearly all actives have a fitted effect of over 25% in size. Further: potency means the concentration at half of the fitted maximal effect. The method in brief: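 Cytotoxicity is assessed by CellTiter-Fluor in MDA-kb2 cells carrying an MMTV-driven luciferase reporter. Cells receive 3.0uM nilutamide plus compounds at 15 concentrations and incubate 16 hr at 37C without CO2 before fluorescence reading.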

Test [6] is described as follows: qHTS assay to identify small molecule agonists of the estrogen receptor beta (ER-beta) signaling pathway - cell viability counter screen (AID 1259380). Further: nearly all actives have a fitted effect of over 30% in size. Further: potency means the concentration at half of the fitted maximal effect. The method in brief: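 Cytotoxicity is measured in parallel with the reporter screen: after 16 hr compound exposure at 37C and a 2 hr LiveBLAzer step, CellTiter-Glo is added to the same ER-beta-UAS-bla HEK293T wells and luminescence read after 30 min.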

Test [7] deals with Androgen receptor (Homo sapiens) (UniProt P10275). The experiment in a line: qHTS assay to identify small molecule agonists of the androgen receptor (AR) signaling pathway in the presence of an antagonist (AID 1259381; calls by dose curve; further: nearly all actives have a fitted effect of over 15% in size). From the text: National Center for Advancing Translational Sciences [NCATS] NIH Chemical Genomics Center [NCGC] U.S. Environmental Protection Agency [EPA] National Institutes of Environmental Health Sciences [NIEHS] National Toxicology Program [NTP] Assay overview: Androgen receptor (AR) is an important member of nuclear receptor family. Its signaling plays a critical role in AR-dependent prostate cancer and other androgen related diseases. Considerable attention has been given in the past decades to develop methods to study and screen for the environmental chemicals that have the potential to interfere with metabolic homeostasis, reproduction, developmental and behavioral functions. Therefore AR binding assay for screening against androgen agonists and antagonists can be used to identify potential endocrine disruptors. MDA-kb2 cells (from ATCC, deposited by Wilson et al.) are human breast carcinoma cells that were stably transfected with a luciferase reporter gene under control of the MMTV promoter that contains response elements for both androgen receptor (AR) and glucocorticoid receptor (GR). This particular screening for measuring luciferase reporter gene activity using MDA-kb2 cells against Tox21 10K library compounds is a confirmation study on agonist mode screening in the presence of AR-antagonist compound (Nilutamide) at 3.0uM final concentration.
Assay Protocol Summary: MDA-kb2 cells (cells cultured without CO2) were dispensed at 3,000 cells/well in 4uL of culture medium into white wall/solid-bottom 1536-well plates (Corning Life Sciences, Corning, NY) using a Multidrop Combi (Thermo Fisher Scientific Inc., Waltham, MA) dispenser. The assay plates were incubated at 37C and 0% CO2 for 5hr. One uL of 3.0uM (final concentration) Nilutamide or assay buffer was added using two separate tips of Flying Reagent Dispenser (FRD, Aurora Discovery, San Diego, CA). Then 23nL of compounds dissolved in DMSO at 15 concentrations and positive controls were transferred to the assay plates using a Pintool station (Wako, San Diego, CA). The assay plates were incubated at 37C and 0% CO2 for 16hr. For luciferase read, 4uL/well ONE-Glo reagent (Promega Corporation, Madison, WI) was added to each well of the assay plates using FRD. After 30min incubation at room temperature, the luminescence signal was measured using a ViewLux plate reader (PerkinElmer, Shelton, CT).

A short description of test [8]: qHTS assay to identify small molecule antagonists of the estrogen receptor beta (ER-beta) signaling pathway - cell viability counter screen (AID 1259382). Further: series mostly up to about 92 µM; nearly all actives have a fitted effect of over 55% in size. The method in brief:
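Cytotoxicity counter screen multiplexed with the beta-lactamase antagonist assay: GripTite HEK293T ER-beta-bla cells were treated 16 hr with test chemicals in the presence of 1nM 17-beta-estradiol, and viability was measured by CellTiter-Glo.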

Test [9] in a line: qHTS assay to identify small molecule agonists or antagonists of the thyroid stimulating hormone receptor (TSHR) signaling pathway - wild type cell line counter screen (AID 1259384; calls by dose curve). The method in brief: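 Wild-type HEK293 cells were plated 18 h at 37 C/5% CO2, pin-dosed with compound plus Ro20-1724 medium, held 30 min at room temperature, then given cAMP-d2 and anti-cAMP-cryptate; fluorescence was read after 1 h. Fifteen concentrations, triplicate.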

Test [10] concerns the target Estrogen receptor (Homo sapiens) (UniProt P03372). The experiment in a line: qHTS assay to identify small molecule agonists of the estrogen receptor alpha (ER-alpha) signaling pathway in the presence of an antagonist (AID 1259383; calls by dose curve; further: top concentration of the series differs between compounds; nearly all actives have a fitted effect of over 15% in size). The method in brief: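 Agonist-mode confirmation in the presence of the ER antagonist ICI-182,780 at 10.0nM final. Breast-derived VM7Luc4E2 reporter cells were exposed to compounds for 22hr, and ERE-driven luciferase was quantified by luminescence.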

Androgen receptor (Homo sapiens), sequence (P10275 whole entry, looked up): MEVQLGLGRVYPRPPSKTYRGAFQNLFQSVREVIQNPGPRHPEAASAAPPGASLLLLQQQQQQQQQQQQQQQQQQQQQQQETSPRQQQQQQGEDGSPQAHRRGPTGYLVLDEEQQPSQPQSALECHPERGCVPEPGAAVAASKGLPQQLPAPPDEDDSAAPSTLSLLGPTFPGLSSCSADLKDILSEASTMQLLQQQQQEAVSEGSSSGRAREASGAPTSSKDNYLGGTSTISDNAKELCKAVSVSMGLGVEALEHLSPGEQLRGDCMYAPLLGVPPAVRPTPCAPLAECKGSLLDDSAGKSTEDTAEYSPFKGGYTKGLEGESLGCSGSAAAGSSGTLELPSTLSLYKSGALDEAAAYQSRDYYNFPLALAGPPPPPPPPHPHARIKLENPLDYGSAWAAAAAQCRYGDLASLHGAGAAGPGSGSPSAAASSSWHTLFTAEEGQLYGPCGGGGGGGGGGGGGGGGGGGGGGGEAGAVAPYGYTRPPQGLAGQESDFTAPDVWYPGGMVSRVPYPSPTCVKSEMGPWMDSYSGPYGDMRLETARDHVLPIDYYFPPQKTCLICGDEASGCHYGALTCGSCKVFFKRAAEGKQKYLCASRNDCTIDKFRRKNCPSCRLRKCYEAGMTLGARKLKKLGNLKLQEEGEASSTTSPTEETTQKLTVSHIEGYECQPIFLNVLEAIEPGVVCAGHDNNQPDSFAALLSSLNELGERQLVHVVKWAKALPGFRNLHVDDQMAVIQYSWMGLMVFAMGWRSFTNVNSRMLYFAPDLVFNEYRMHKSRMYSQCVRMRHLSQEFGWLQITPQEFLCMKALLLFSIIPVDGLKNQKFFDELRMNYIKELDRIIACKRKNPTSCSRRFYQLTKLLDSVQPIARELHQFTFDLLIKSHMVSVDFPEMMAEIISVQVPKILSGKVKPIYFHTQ
Estrogen receptor beta (Homo sapiens), sequence (Q92731 whole entry, looked up): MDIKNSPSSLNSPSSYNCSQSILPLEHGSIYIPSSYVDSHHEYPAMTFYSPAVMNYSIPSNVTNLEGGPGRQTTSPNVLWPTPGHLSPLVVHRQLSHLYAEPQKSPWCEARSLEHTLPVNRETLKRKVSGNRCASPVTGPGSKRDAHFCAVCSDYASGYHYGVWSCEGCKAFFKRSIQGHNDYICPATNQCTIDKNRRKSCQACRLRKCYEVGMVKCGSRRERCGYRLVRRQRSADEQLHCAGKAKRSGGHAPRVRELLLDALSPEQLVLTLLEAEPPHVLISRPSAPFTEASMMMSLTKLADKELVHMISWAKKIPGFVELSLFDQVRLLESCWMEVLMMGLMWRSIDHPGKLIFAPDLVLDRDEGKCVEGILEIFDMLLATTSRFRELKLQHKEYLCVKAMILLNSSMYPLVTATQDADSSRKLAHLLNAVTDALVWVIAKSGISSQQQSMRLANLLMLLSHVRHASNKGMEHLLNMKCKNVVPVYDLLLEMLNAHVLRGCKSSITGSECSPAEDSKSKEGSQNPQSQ
Estrogen receptor (Homo sapiens), sequence (P03372 whole entry, looked up): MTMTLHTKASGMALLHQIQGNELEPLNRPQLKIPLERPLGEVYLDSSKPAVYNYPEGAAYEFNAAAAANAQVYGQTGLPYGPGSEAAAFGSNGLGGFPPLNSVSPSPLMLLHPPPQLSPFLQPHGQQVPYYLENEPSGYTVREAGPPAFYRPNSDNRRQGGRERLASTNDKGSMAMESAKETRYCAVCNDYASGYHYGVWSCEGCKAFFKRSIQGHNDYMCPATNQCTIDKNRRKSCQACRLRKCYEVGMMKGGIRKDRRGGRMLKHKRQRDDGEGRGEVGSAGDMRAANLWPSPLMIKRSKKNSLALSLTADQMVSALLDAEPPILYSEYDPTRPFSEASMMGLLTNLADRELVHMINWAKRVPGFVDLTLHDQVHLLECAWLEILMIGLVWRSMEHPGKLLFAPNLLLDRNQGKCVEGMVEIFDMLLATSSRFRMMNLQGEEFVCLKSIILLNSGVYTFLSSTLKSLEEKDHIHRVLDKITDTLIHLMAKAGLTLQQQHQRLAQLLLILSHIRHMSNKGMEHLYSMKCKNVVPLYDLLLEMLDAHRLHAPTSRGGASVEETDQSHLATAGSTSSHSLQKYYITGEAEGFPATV

For the compound `CNC(=O)O/N=C/C(C)(C)S(C)(=O)=O`, the compound was classed as inactive in test [1], in test [4], in test [7] and in test [8]. Besides, the Potency result in test [2], in [3], in test [5] and in test [6] was “inactive” throughout.

As to `CN(C)CCC#N`, the compound was classed as inactive in [1], in test [4] and in [8]. In addition, the Potency result in test [2], in test [3], in test [5] and in test [6] was “inactive” throughout.

For `CNC(=O)O/N=C/C(C)(C)S(C)=O` (stereo not given), the compound was called inactive in test [1], in test [4], in test [8] and in [9]. In test [2], the Potency was 39.1 µM (active) and inactive. Also, the Potency entry in test [3], in test [5] and in test [6] was “inactive” in each case.

On to `COP(=S)(OC)SCN1C(=O)c2ccccc2C1=O`, for which the outcome in test [1], in test [4] and in [8] was inactive. For the same compound, the Potency in test [2] is 54.5 µM (active). Further, the Potency entry in [3], in [5] and in [6] was “inactive” in each case.

Turning to `CCOc1ccc(N)cc1`, the outcome in test [1], in [4] and in test [8] was inactive. Besides, the Potency entry in test [2], in test [3], in test [5] and in test [6] was “inactive” throughout.

Consider `CC(C)c1cccc(C(C)C)c1O`, for which the outcome in test [1], in test [4], in [7] and in test [8] was inactive. The Potency result in test [2], in test [3], in test [5] and in test [6] was “inactive” each time.

With `CC(=O)/C=C/c1ccccc1`, the result in test [1], in [4] and in [8] was inactive. Besides, the Potency result in test [2], in [3], in [5] and in test [6] was “inactive” throughout.

For the compound `N#Cc1ccccn1`, the compound was called inactive in test [1], in test [4], in test [8], in test [10] and in [9]. Further, the Potency entry in test [2], in test [3], in [5] and in [6] was “inactive” each time.

Turning to `C=C(C)C(=O)OCC(CC)CCCC` (stereo not given), the compound was called inactive in test [1], in test [4] and in test [8]. Moreover, the Potency entry in test [2], in test [3] and in test [6] was “inactive” throughout. The Potency in [5] is 55.5 µM (active) and inactive.

Regarding `Nc1nc(N)nc(NC2CC2)n1`, the call in test [1], in [4] and in [8] was inactive. Further, the Potency entry in test [2], in [3], in test [5] and in test [6] was “inactive” each time.

For `CN(C)NC(=O)CCC(=O)O`, the compound was called inactive in test [1], in test [4], in test [8] and in [9]. In addition, the Potency result in test [2], in test [3], in [5] and in [6] was “inactive” each time.

In the case of `CC12CC1(C)C(=O)N(c1cc(Cl)cc(Cl)c1)C2=O` (stereo not given), the Potency entry in [2], in [3], in [5] and in test [6] was “inactive” throughout. Further, the call in test [4], in test [7] and in test [8] was inactive.

As to `O=P1(NCCCl)OCCCN1CCCl` (stereo not given), the compound was called inactive in test [1] and in test [8]. For the same compound, the Potency entry in test [2], in [5] and in test [6] was “inactive” in each case.

Take `CNC(=O)O/N=C(\SC)C(=O)N(C)C`: the call in test [1], in [4], in [7], in [8] and in test [9] was inactive. The Potency result in test [2], in test [3] and in test [6] was “inactive” in each case.

Consider `C[C@]12CC[C@H](O)CC1=CC[C@@H]1[C@@H]2CC[C@]2(C)C(=O)CC[C@@H]12`, for which the call in test [1] and in [8] was inactive. The Potency is 1.37 µM (active) and 19.3 µM (active) in [2]; 386 nM (active) and 473 nM (active) in [3]; 48.6 µM (active) and 27.3 µM (active) in [6]. Besides, the Potency result in [5] is “inactive”.

Turning to `OCC(O)CCl` (stereo not given), the compound was called inactive in [1], in [8] and in [9]. Further, the Potency result in test [2], in [5] and in test [6] was “inactive” in each case.

With `CNC(=O)Oc1cccc2ccccc12`, the call in test [1] and in test [8] was inactive. Moreover, in test [2], the Potency is 12.1 µM (active) and 9.44 µM (active). Further, the Potency entry in [5] and in test [6] was “inactive” in each case.

As to `COS(=O)(=O)OC`, the call in [1] and in test [8] was inactive. Also, the Potency entry in [2], in test [5] and in test [6] was “inactive” each time.

Regarding `O=C(O)c1cc(Oc2ccc(C(F)(F)F)cc2Cl)ccc1[N+](=O)[O-]`, the compound was called inactive in test [1], in [4], in test [8] and in [9]. The Potency entry in test [2], in [3], in test [5] and in test [6] was “inactive” each time.

As for `C/C=C/c1ccc2c(c1)OCO2`, the result in [1] and in test [8] was inactive. The Potency entry in test [2], in test [5] and in test [6] was “inactive” throughout.

On to `Oc1ccc(Cl)cc1`, for which the call in test [1], in test [8] and in [9] was inactive. The Potency entry in test [2], in test [5] and in test [6] was “inactive” throughout.

For the compound `CCSC(=O)N1CCCCCC1`, the Potency entry in test [2], in test [3], in test [5] and in test [6] was “inactive” in each case. For the same compound, the result in test [4] and in [8] was inactive.
